Many of the other results were omitted from the sample, so hits are more common in it than they were.
LmPK inhibitor = inhibitors of Leishmania mexicana pyruvate kinase; AID 1721; 290,000 compounds, 0.37% hits; Potency, µM (top dose mostly 57.5 µM), for inactives: at the top dose activity change, negative = inhibition, hits mostly inhibitors; Q27686; purified LmPK, Kinase-Glo ATP luminescence, 1 h; also: potency is read from the fitted curve at half-maximal effect; % is scaled to controls: 0 for no effect and ±100 for the full control effect
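qHTS format; LmPK 0.1 nM; substrates PEP 0.5 mM and ADP 0.1 mM. One-hour room-temperature incubation, then coupled luciferase luminescence; 0.5 nM enzyme wells mark activation.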
Cycloheximide cs = counter-screen for Shiga toxin inhibitors: cycloheximide protein synthesis inhibition. max response, %. cell reporter, cycloheximide protein synthesis inhibition counterscreen. 300,000 compounds, 12% hits; in the data active = max response mostly above about 13%, no sharp cut-off; inactive = mostly below about 14%; also: read at 38.3 µM for the half of the compounds with a filed dose; 0% is about no effect
Shiga toxin inh = Shiga toxin inhibition; Vero cells, Shiga toxin protein synthesis inhibition reporter; inhibition, % at 38.7 µM; 290,000 compounds, 9.2% hits; in the data active = inhibition mostly above about 28%, no sharp cut-off; inactive = mostly below about 43%; also: 0% is about no effect
TbPYK inhibitor = inhibitors of Trypanosoma brucei pyruvate kinase | Q57TT1 | TbPYK enzyme, Kinase-Glo Plus ATP luminescence, 45 min | Potency, µM (series often up to 76.8 µM), without a hit: at the highest dose activity, negative = inhibition, usual class: inhibitors | 410,000 compounds, 0.12% hits | AID 624173; also: potency is read from the fitted curve at half-maximal effect; % is scaled to controls: 0 for no effect and ±100 for the full control effect; nearly all actives have a fitted effect of over 50% in size
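Screened from lowest to highest concentration, compounds were pinned into TbPYK/substrate mixtures, and ADP (130 uM final) was added. Plates sat at room temperature for 45 min prior to Kinase-Glo Plus detection by luminescence.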
Giardia FBPA inh = inhibitors of Giardia lamblia fructose-1,6-bisphosphate aldolase; A8B2U2; Potency, µM (doses to about 59.6 µM), for the others: at the highest dose activity, negative = inhibition, actives largely listed as inhibitors; purified Giardia FBPA; AID 2451; 290,000 compounds, 0.71% hits; also: potency is read from the fitted curve at half-maximal effect; % is scaled to controls: 0 for no effect and ±100 for the full control effect; nearly all actives have a fitted effect of over 55% in size
Target sequence (A8B2U2 whole entry, looked up): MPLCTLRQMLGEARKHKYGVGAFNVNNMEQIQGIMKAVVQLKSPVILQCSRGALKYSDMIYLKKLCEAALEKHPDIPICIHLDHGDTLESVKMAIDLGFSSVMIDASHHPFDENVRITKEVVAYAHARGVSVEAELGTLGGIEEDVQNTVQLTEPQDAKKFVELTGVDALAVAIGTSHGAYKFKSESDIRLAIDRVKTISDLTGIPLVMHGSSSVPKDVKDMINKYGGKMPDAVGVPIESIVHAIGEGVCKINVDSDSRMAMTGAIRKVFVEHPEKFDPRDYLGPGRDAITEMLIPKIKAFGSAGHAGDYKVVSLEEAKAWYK
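40 nM FBPA preincubated 10 min at RT with compound (up to 57.5 uM final), then substrate plus GAPDH/TPI/NAD/arsenate coupling and diaphorase/resazurin added. Fluorescence read after 20 min at RT, 525/598 nm.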
Sm TGR inh = S. mansoni TGR enzyme inhibition; Q962Y6; purified TGR, DTNB reduction, TNB absorbance 405 nm; Potency, µM (series often up to 114 µM), inactives show at the top dose activity change, negative = inhibition, hits mostly inhibitors; 360,000 compounds, 3% hits; AID 485364; also: potency is read from the fitted curve at half-maximal effect; % is scaled to controls: 0 for no effect and ±100 for the full control effect; nearly all actives have a fitted effect of over 60% in size
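Kinetic colorimetric format: TGR-catalysed, NADPH-driven DTNB reduction monitored via TNB absorbance. Enzyme dispensed at 20 nM; compound exposure 15 min at room temperature before reaction start.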
* marks the source's active call; other numbers are inactive results; ? = inconclusive; . = no result shown; [ ] = remark or other dose. Unless noted, calls follow the shape of the dose curve; as a rule, active = well fitted curve in the direction sought with a large enough effect; inconclusive = small, poorly fitted or top-dose-only effect, or another doubt; inactive = no such curve, though single readings can be large; an effect the other way counts as inactive or inconclusive.

SMILES	LmPK inhibitor	Cycloheximide cs	Shiga toxin inh	TbPYK inhibitor	Giardia FBPA inh	Sm TGR inh
COCCn1c(SCC(=O)c2cc(C)n(C)c2C)nc2ccccc2c1=O	-1.4%	11.2*	38.8	1.4%	-3.7%	2.3%
NNc1nc2ccc(Cl)cc2s1	-14.6%	41.7*	83.3*	-13.3%	-17.1%	5.7%
CC(C)c1ccc(NC(=O)Nc2cnccn2)cc1	-1.2%	60.8*	73.3*	0.1%	.	-16.9%
Cc1ccc(S(=O)(=O)CCC(=O)NCCN2C(=O)S/C(=C/c3ccc(F)cc3)C2=O)cc1	-1.3%	15.9*	-0.8	-1.2%	-1.7%	4.8%
COc1cc(/C=N/NC(=O)c2cccc(NC(=O)c3ccccc3)c2)ccc1O	2.2%	13.1	33.1*	4.6%	-4.4%	2.8%
Cc1oc2ccc(O)c(CN3CCCCCC3)c2c1C(=O)Nc1cccc(Cl)c1C	.	.	.	1.3%	.	3.5%
CCOc1ccccc1NS(=O)(=O)c1cccs1	1.9%	-2.9	1.0	4.3%	14.1µM*	5.6%
CCOC(=O)c1ccc2[nH]c3c(c2c1)CCCCC3=O	-0.3%	15.0*	50.0*	3.8%	0.7%	2.2%
O=C(Nc1cccc(O)c1)c1ccccc1	-13.7%	20.1*	37.7*	-5.3%	3.5%	-2.9%
O=c1c(Cl)c(NCCCO)cnn1-c1nc2ccccc2[nH]1	14.1µM*	83.9*	137.5*	?	-1.1%	8.91µM*
CCc1ccc(C2=CC(c3cccc(Br)c3)n3nnnc3N2)cc1 (centres undefined)	.	.	.	4.9%	.	25.1µM*
CCc1nnc(SCC(=O)N2CCCc3ccccc32)nc1CC	1.4%	1.2	-7.8	1.7%	2.7%	4.7%
CCCOc1ccc(C(=O)Nc2ccc(N(C)C)cc2)cc1	2.1%	47.4*	140.7*	-14.5%	6.4%	1.8%
NS(=O)(=O)c1ccc(NC(=O)/C=C/c2ccc(S(=O)(=O)NCc3ccco3)cc2)cc1	-1.8%	5.8	-11.6	0.3%	-4.6%	15.3%
O=C(N/N=C/c1ccc(Br)cc1)c1ccc(F)cc1	-3.5%	34.6*	47.2*	-7.9%	0.4%	-5.8%
O=C(NCCSCc1ccccc1Cl)C1CCN(S(=O)(=O)Cc2ccccc2)CC1	.	.	.	-9.7%	.	-11.7%
O=C(NC1CCSc2ccccc21)c1cccc([N+](=O)[O-])c1 (centres undefined)	-5.1%	22.7	48.3*	6.0%	7.9%	-19.8%
NS(=O)(=O)Nc1c(Br)cc(Br)c2cccnc12	.	-1.8	-5.6	.	.	.
O=C(CSc1ccccn1)Nc1ccccc1F	-4.4%	10.5	7.3	0.8%	0.3%	0.0%
CCOC(=O)CCN1C(=O)[C@H]2[C@H]3[C@H](O)[C@H](O)C/C(=N/NC(=O)OCC)[C@H]3CC[C@@H]2C1=O	.	.	.	.	0.7%[12.9 µM]	.
Fc1ccccc1-n1cn[nH]c1=S	0.3%	28.3*	68.7*	-15.4%	?	-7.7%
CCCCn1cnc(C(=O)OCC)c1N	-3.6%	9.1	13.8	6.6%	0.4%	-0.2%
Fc1ccccc1Nc1n[nH]c(=S)s1	1.6%	26.2*	69.2*	?	-22.2%	-1.9%
Cc1cccc(NC(=O)c2sc3nc(N4CCOCC4)c4c(c3c2N)CC(C)(C)OC4)c1	.	.	.	?	.	-7.8%
CC(Cc1cccs1)NC(=O)Nc1ccc(Cl)c(Cl)c1 (centres undefined)	2.3%	44.8*	58.8*	3.3%	-7.7%	5.4%
SMILES	LmPK inhibitor	Cycloheximide cs	Shiga toxin inh	TbPYK inhibitor	Giardia FBPA inh	Sm TGR inh
Cc1c(N)cc(N)cc1C(=O)O	-1.5%	-1.8	0.8	-2.6%	4.46µM*	-28.0%
CCN(CC)C(=O)CSc1nc(-c2ccccc2)cc(-c2ccc(OC)cc2)c1C#N	.	.	.	1.8%	.	-0.5%
C[C@H](CO)NC(=O)[C@H]1C[C@@H]1[C@H](NP(=O)(c1ccccc1)c1ccccc1)c1ccccc1	.	.	.	.	6.3%	.
O=S(=O)(N/N=C\c1ccc(-c2ccccc2Cl)o1)c1ccccc1	4.6%	-1.3	18.7	-7.1%	-11.2%	?
CCSc1ccc(NC(=O)c2cccnc2)cc1	-5.6%	33.5*	47.4	-10.1%	0.6%	-15.6%
CCS(=O)(=O)N1CCc2cc(C(=O)Nc3cc(C(F)(F)F)ccc3Cl)ccc21	.	.	.	1.6%	.	-6.0%
COc1ccc2cc(CNc3ccc(C)cc3)c(=O)n(CC(=O)Nc3ccc(OC)c(Cl)c3)c2c1	.	.	.	-8.3%	.	0.9%
CC(/C=C/c1ccco1)=N/NC(=O)OC(C)(C)C	1.4%	23.1*	52.3	-13.6%	-14.6%	39.8µM*
CCN(Cc1cc(=O)n2ccsc2n1)c1cccc2ccccc12	1.1%	12.4	-10.2	-0.9%	?	4.0%
CCOC(=O)Cc1csc(-n2sc3ccccc3c2=O)n1	27.2%	38.1*	32.7	?	?	-1.1%
Clc1ccc(-c2ncc3ccccn23)cc1	12.2%	4.1	34.0	5.1%	0.2%	13.8%
O=C1CC(N2CCN(c3ccccc3Cl)CC2)C(=O)N1c1cccc(F)c1 (centres undefined)	-0.4%	-3.3	-2.9	2.1%	3.4%	39.8µM*
COc1ccc(N/N=C(\C#N)C(=N)SCc2ccccc2)cc1	5.0%	8.2	-17.3	-2.2%	-25.8%	?
Cc1cc(OCC(=O)N2CCc3ccccc3C2)c(C)cc1Br	4.7%	26.6*	40.5*	-6.2%	0.7%	0.8%

Screens as filed in PubChem.
